# In PubChem BioAssay AID1700 (The Scripps Research Institute Molecular Screening Center, 2009):
# About 670 (0.23%) of roughly 290,000 compounds were called active.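 Rule for the calls: active = inhibition above a per-plate limit of that plate's mean compound inhibition plus 3 SD (cut at about 60% in these data); inactive = the rest.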 The list comes from a sample in which actives are over-represented; it also holds similar structures and randomly drawn compounds.
# Experiment: KLF5 expression inhibitors, primary screen, DLD-1 cells, luminescence (AID 1700);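 note: 0% = DMSO wells and 100% = LY294002 at 200 µM; higher means less KLF5 promoter-driven luciferase light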
# Conditions: DLD-1 KLF5 promoter-luciferase reporter, at 5 µM, active compounds read high
row,SMILES,inhibition
1,COc1ccc(C(C)NC(=O)C23CC4CC(CC(C4)C2)C3)cc1 (configuration not stated),13.8% (inactive)
2,Cn1cc(S(=O)(=O)Nc2ccc(Cl)cc2Cl)c(=O)n(C)c1=O,-22.9% (inactive)
3,O=C(O)CC/C(=C\c1cc2c(cc1Br)OCO2)c1nc2ccccc2s1,-12.1% (inactive)
4,COC(=O)c1ccc(COc2ccc(/C=C/C(=O)c3ccc(OC)c(CSCC(=O)O)c3)cc2OC)cc1,26.8% (inactive)
5,CCOc1ccccc1NC(=O)Cc1cccs1,4.44% (inactive)
6,Cc1ccc(C(=O)NCCc2nnc(SCC(=O)Nc3cccc(C(=O)O)c3)n2C)cc1,-36.2% (inactive)
7,COc1ccc(Cc2nnc(N/N=C/c3ccccc3O)[nH]c2=O)cc1OC,102% (active)
8,O=C(Nc1nc2ccc([N+](=O)[O-])cc2s1)c1ccc(S(=O)(=O)N2CCCc3ccccc32)cc1,-18.3% (inactive)
9,Cc1ccc(/C=N/NC(=O)COc2ccccc2-c2ccccc2)cc1,77.9% (active)
10,COc1ccc(/C=N/NC(=O)c2ccccc2)cc1OS(=O)(=O)c1ccccc1,-22.4% (inactive)
11,COc1ccc(N2CCN(S(=O)(=O)CCNC(=O)C34CC5CC(CC(C5)C3)C4)CC2)cc1,-7.42% (inactive)
12,COc1ccccc1/C=N\Nc1cc(C)nc(-n2nc(C)cc2C)n1,-41.2% (inactive)
13,Cc1cc(N/N=C\c2ccc(Br)cc2)nc(-n2nc(C)cc2C)n1,3.64% (inactive)
14,Cn1nccc1C(=O)NC1CCCc2c1cnn2-c1ccccc1F (configuration not stated),-17% (inactive)
15,Cc1ccc(CN(CC(=O)NCC2CCCO2)S(=O)(=O)c2ccc(C)cc2)cc1 (configuration not stated),-11% (inactive)
16,CC1CCCN(CC(=O)Nc2cc(Cl)ccc2Oc2ccccc2)C1 (configuration not stated),-4.36% (inactive)
17,CCCCC(C(=O)NC(C)(C)C)N(Cc1ccccc1)C(=O)c1snc(C(N)=O)c1N (configuration not stated),-18.5% (inactive)
18,O=C(N[C@@H](Cc1ccccc1)C(=O)OCc1ccccc1)c1nc[nH]c1C(=O)N[C@@H](Cc1ccccc1)C(=O)OCc1ccccc1,-14.8% (inactive)
19,CCOc1cc(/C=C2\C(=N)N3N=C(C)SC3=NC2=O)ccc1OCCOc1ccccc1,-24.1% (inactive)
20,COc1ccc(CNc2nccs2)cc1,-8.32% (inactive)
21,CCCCC[C@H]1CN(C2CCCCC2)C(=O)[C@@H]1CC(=O)NCc1ccc(OC)cc1,-12.3% (inactive)
22,CN(c1ccc2nc3ccccc3c(=O)n2n1)C1CCCCC1,90.6% (active)
23,Cc1ccc(O)c(NC(=O)c2cc(-c3ccco3)on2)c1,-124% (inactive)
24,Cc1ccc(-c2cc(=O)c3ccc(F)cc3[nH]2)cc1,9.96% (inactive)
25,COc1cc(/C=C(\C#N)c2nc3ccccc3[nH]2)ccc1O,-74.6% (inactive)

row,SMILES,inhibition
1,O=C(N/C(=C\c1ccc(O)cc1)C(=O)N1CCCCC1)c1ccccc1,-7.29% (inactive)
2,O=C(N/N=C1\CCSC1)c1cc(Cl)ccc1O,-24.9% (inactive)
3,COc1ccc(S(=O)(=O)Nc2ccc3c(c2)OCO3)cc1Cl,-5.73% (inactive)
4,CCOc1ccc(S(=O)(=O)Nc2ccc(OC)nc2)cc1,-32.8% (inactive)
5,CCCCNC(=O)c1cn(CC)c2cc(N3CCN(C(=O)c4ccco4)CC3)c(F)cc2c1=O,-2.76% (inactive)
6,O=C(N/N=C/c1sc(N2CCCCC2)nc1-c1cccs1)c1cccnc1,-30.2% (inactive)
7,CC(C)c1ccc(NC(=O)Cn2ncc3ccccc32)cc1,-106% (inactive)
8,COc1ccccc1N1CCN(C(=O)c2cc(=O)c3cc(C)cc(C)c3o2)CC1,88.2% (active)
9,C[C@@H]1C[C@@H]2O[C@H]2/C=C\C=C\C(=O)Cc2c(Cl)c(O)cc(O)c2C(=O)O1,64.1% (active)
10,Cc1c(NC(=O)CSCc2ccccc2)cccc1C(=O)O,-44.3% (inactive)
11,COc1ccc2[nH]cc(/C=C(/C#N)S(=O)(=O)c3ccccc3)c2c1,-24.4% (inactive)
12,Cc1cccc(CN2CCC(n3nccc3NC(=O)c3ccccc3C)CC2)n1,-34.2% (inactive)
13,Cc1ccc(-c2cc(=O)c3ccc(Cl)cc3[nH]2)cc1,-4.81% (inactive)
14,COc1ccccc1C(=O)NC(=S)NC12CC3CC(CC(C3)C1)C2,-5.49% (inactive)
15,CCC(=O)NC(Nc1nc2ccc(C)cc2s1)(C(=O)OC)C(F)(F)F (configuration not stated),21.2% (inactive)
16,CCOC(=O)c1cnc(-n2nc(C)cc2C)nc1Nc1cccc(C(C)=O)c1,-11.5% (inactive)
17,COc1ccc(NC(=O)CCNC(=O)Cn2cnc3sc4c(c3c2=O)CCCC4)cc1OC,-21.6% (inactive)
18,CCOC(=O)c1sc(NC(=O)c2ccncc2)nc1C,-25.1% (inactive)
19,Nc1nc(SCC(=O)Nc2cc(C(F)(F)F)ccc2Cl)[nH]c(=O)c1NC(=O)c1ccco1,-9.6% (inactive)
20,CC(NC(=O)c1cc2cc(Cl)ccc2oc1=N)c1ccccc1 (configuration not stated),-15.5% (inactive)
21,COc1ccccc1N1CCC(N2CCN(CC(C)(C)C)C(CCO)C2)CC1 (configuration not stated),-23.1% (inactive)
22,CCN1C(=O)/C(=C2/Sc3ccc(OC)cc3N2C)SC1=Nc1ccc(C)cc1,-15.8% (inactive)
23,Cc1nnc(N/N=C/c2ccccn2)[nH]c1=O,2.56% (inactive)
24,Cc1ccc(C2CC(=O)NC(SCC(=O)OCc3ccccc3)=C2C#N)o1 (configuration not stated),6.45% (inactive)
25,Cc1ccc(OCCCC(=O)Nc2ccc(S(=O)(=O)Nc3cc(C)nc(C)n3)cc2)cc1,0.85% (inactive)

row,SMILES,inhibition
1,CCNC(=O)CCc1nc(-c2ccc(C(C)(C)C)cc2)no1,61.9% (active)
2,COc1cc(C(=O)NC2CCN(Cc3ccccc3)CC2)cc(Cl)c1OC(C)C,0.72% (inactive)
3,NC(=O)CN1CCCC1c1ccc2c(c1)OCCO2 (configuration not stated),-21.8% (inactive)
4,CC1CCC(NS(=O)(=O)c2ccc3c(c2)CC(=O)N3)CC1 (configuration not stated),10.7% (inactive)
5,COc1ccc(C(=O)Nc2ccc(NC(=O)C(C)C)nc2)cc1,-35% (inactive)
6,COc1cc(/C=N/Nc2nn3cnnc3c3ccccc23)cc(OC)c1OC,-22.6% (inactive)
7,Cc1cccc(NC(=O)C2CCN(C(=O)NC3CCCCC3)CC2)c1,-12.5% (inactive)
8,CCn1c(=S)sc2c(=O)n(CC(=O)Nc3cccc(Br)c3)c(C)nc21,-3.48% (inactive)
9,COc1cccc(-c2nc(CS(=O)CC(=O)NCc3ccc(F)cc3)c(C)o2)c1 (configuration not stated),-11.1% (inactive)
10,CC(=O)c1ccc(Oc2cc(C)nc(-n3nc(C)cc3C)n2)cc1,61.9% (active)
11,CCN1C(=NCCc2cccnc2)N[C@@H](c2ccccc2)C(C(=O)OC)=C1C,-22% (inactive)
12,Oc1cccc(/C=N/Nc2ccc(Cl)nn2)c1O,84.3% (active)
13,CCn1c(SCC(=O)NC2CC2)nnc1-c1ccncc1,-7.99% (inactive)
14,Cc1nn(C(C)C(=O)N2CCOCC2)c(=O)c2nn(-c3ccccc3)c(C)c12 (configuration not stated),-19% (inactive)
15,O=C1CCC(C(=O)N2CCN(c3ccccc3Cl)CC2)CN1CC1CCCCC1 (configuration not stated),-15.8% (inactive)
16,CC(C)CCn1c(=O)c2c(nc3n2CCCN3Cc2ccccc2)n(C)c1=O,-4.63% (inactive)
17,CN1CCN(C(=O)CCc2nc(-c3ccc(Cl)cc3)no2)CC1,-29.1% (inactive)
18,CCOC(=O)CSC1=C(C#N)C(c2sccc2C)CC(=O)N1 (configuration not stated),63.2% (active)
19,CCOC(=O)c1sc(NC(=O)c2sc(C)nc2C)nc1C,79% (active)
20,Cc1cccc(OCC(=O)Nc2ccc(NC(=O)c3ccco3)c(C)c2)c1,-14.3% (inactive)
21,O=c1c2ccccc2nc2n1C1(CCCCC1)Cc1ccccc1-2,-22.6% (inactive)
22,COc1cc(N=Cc2c(O)[nH]c3ccccc23)cc(OC)c1OC,66.8% (active)
23,O=C(NCCc1ccc(Cl)cc1)C1CCCN1C(=O)NCc1ccccc1 (configuration not stated),-14.2% (inactive)
24,Cc1ccc(C)c(N2CCN(C(=O)CCCn3c(=O)c4cccn4c4cccnc43)CC2)c1,5.08% (inactive)
25,COc1cc(/C=N/NC(=O)c2ccc(N3CCCC3=O)cc2)ccc1O,-6.57% (inactive)

row,SMILES,inhibition
1,CCC(C(=O)NCc1cccnc1)n1nc(C)c2sc3ccccc3c2c1=O (configuration not stated),-24.5% (inactive)
2,COc1ccccc1/C=N/N1CCN(Cc2ccccc2Cl)CC1,-27% (inactive)
3,CCN(CC)S(=O)(=O)c1ccc(N2CC(C(=O)NCc3cccnc3)CC2=O)cc1 (configuration not stated),-14.9% (inactive)
4,Cc1ccc(CNS(=O)(=O)c2ccc3c(c2)N(C)CCO3)cc1,-12.4% (inactive)
5,COc1ccc(S(=O)(=O)N(CC(=O)N/N=C/c2ccc(C(=O)O)cc2)Cc2ccccc2)cc1OC,5.79% (inactive)
6,CC(=O)c1ccc(N2Cc3ccccc3C2)cc1,-125% (inactive)
7,COc1ccc(C(C)NC(=S)NC2CCCCC2)cc1OC (configuration not stated),-29.8% (inactive)
8,CN(NC(=O)c1ccccc1)c1nc2ccccc2nc1C(F)(F)F,-18.5% (inactive)
9,COc1ccc(NCCc2ccccn2)cc1,-36.1% (inactive)
10,COc1ccc(NC(=O)/C(Cl)=C(/Cl)S(=O)Cc2ccc(C)cc2)cn1 (configuration not stated),89% (active)
11,C=CCc1ccccc1OCC(=O)N/N=C/c1ccccc1OCC,-10.7% (inactive)
12,CCC(=O)N(CCc1ccccc1)Cc1cc2cc(C)ccc2[nH]c1=O,-35.9% (inactive)
13,O=C(c1ccc(F)cc1)N1CCCC(C(=O)N2CCCCC2)C1 (configuration not stated),-2.28% (inactive)
14,COc1cccc(/C=N/NC(=O)c2[nH]nc3c2CCc2ccccc2-3)c1O,5.06% (inactive)
15,N#CCC(=O)NC1CCC(CC2CCC(NC(=O)CC#N)CC2)CC1 (configuration not stated),-13.8% (inactive)
16,COCC(=O)N=Nc1c(O)[nH]c2ccccc12,6.53% (inactive)
17,Cc1ccc(C(=O)NC23CC4CC(CC(C4)C2)C3)c(Cl)c1,-45.4% (inactive)
18,COc1cc2c(cc1O)[C@H](Cc1ccc(Oc3cc(C[C@@H]4NCCc5cc(OC)c(O)cc54)ccc3O)cc1)NCC2,-7.79% (inactive)
19,COc1cccc(/C=N/Nc2ncc(C(F)(F)F)cc2Cl)c1O,101% (active)
20,Cc1ccc(-c2cn3cc(C)ccc3n2)cc1,81% (active)
21,CC1CCN(C(=O)Cn2nnnc2CN2CCOCC2)CC1,-8.54% (inactive)
22,Cn1nccc1C(=O)NC1CCCc2c1cnn2-c1ccc(F)cc1F (configuration not stated),64.7% (active)
